The target of experiment [1] is Androgen receptor (Homo sapiens) (UniProt P10275). Kind of experiment: qHTS assay for small molecule agonists of androgen receptor signaling (AID 588515; active = well fitted curve in the direction sought with a large enough effect in the signal ratio, with a control signal flat; the % refers to the signal ratio; also: % is scaled to controls: 0 for no effect and ±100 for the full control effect). Conditions: AR-UAS-bla HEK293, beta-lactamase ratio, agonist 16 h; stronger effect = higher value. Put shortly:
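Stimulation of an AR-responsive β-lactamase reporter in GripTite HEK293 cells was measured after 16 h compound exposure at 37 °C, via CCF4 fluorescence after 2 h RT. EC50 from Hill fits, normalized to R1881 at 30 nM.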

Experiment [2] shares this target. Kind of experiment: qHTS assay for small molecule antagonists of androgen receptor signaling (AID 588516; active = well fitted curve in the direction sought with a large enough effect in the signal ratio, with a control signal flat, not every such curve was filed as active; the % refers to the signal ratio; also: % is scaled to controls: 0 for no effect and ±100 for the full control effect). Conditions: AR-UAS-bla HEK293, beta-lactamase ratio, antagonist mode, 16 h; series mostly up to 76.8 µM. The procedure, abridged:
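Cells were plated and incubated 5 h, compounds added in titration, then R1881 (10 nM final) as agonist. After 16 h at 37 C, CCF4 substrate was loaded for 2 h at room temperature and fluorescence measured.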

The target of experiment [3] is Bile acid receptor (Homo sapiens) (UniProt Q96RI1). Kind of experiment: qHTS assay for small molecule antagonists of farnesoid X receptor signaling (AID 588526). Also: % is scaled to controls: 0 for no effect and ±100 for the full control effect. Conditions: HEK293T FXR-UAS-bla, beta-lactamase ratio, antagonist mode; series mostly up to 76.7 µM. Put shortly: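 Concentration-response titrations were fitted to the Hill equation for half-maximal inhibition and maximal response, with data normalised to 50 uM chenodeoxycholic acid and DMSO control wells. Cells: FXR-UAS-bla HEK293T, dialyzed FBS.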

Experiment [4] shares this target. Kind of experiment: qHTS assay for small molecule agonists of farnesoid X receptor signaling (AID 588527).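 Also: 0% = vehicle basal and 100% = reference agonist.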 As to conditions: HEK293T FXR-UAS-bla, beta-lactamase ratio, 16 h; activation: stronger effect = higher value. Put shortly:
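FXR-UAS-bla HEK293T, 10% dialyzed FBS; cpds up to 92 uM titration, 16 h 37 C; CCF4 dye 2 h RT; fluorescence. Normalized to chenodeoxycholic acid 100 uM (100%) and DMSO (0%); Hill fit gives EC50, efficacy.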

Experiment [5] concerns the target Glucocorticoid receptor (Homo sapiens) (UniProt P04150). Kind of experiment: qHTS assay for small molecule agonists of glucocorticoid receptor signaling (AID 588532; active = well fitted curve in the direction sought with a large enough effect in the signal ratio, with a control signal flat; the % refers to the signal ratio;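 also: 100% = dexamethasone at 0.1 µM and 0% = DMSO only wells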). As to conditions: HeLa MMTV-bla, beta-lactamase ratio, agonist, 18 h; activation: stronger effect = higher value, percent of dexamethasone control, DMSO zero. Put shortly:
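Stimulation of a glucocorticoid response element-driven beta-lactamase gene was measured in HeLa cells. Responses were scaled between DMSO basal and 0.1 uM dexamethasone, then fitted for half-maximal stimulation.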

The target of experiment [6] is Peroxisome proliferator-activated receptor gamma (Homo sapiens) (UniProt P37231). Nature of the experiment: qHTS assay for small molecule agonists of peroxisome proliferator-activated receptor gamma signaling (AID 588536; active = well fitted curve in the direction sought with a large enough effect in the signal ratio, with a control signal flat, not every such curve was filed as active; the % refers to the signal ratio;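 also: 0% = DMSO basal wells and 100% = rosiglitazone at 2 µM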). As to conditions: HEK293 PPARg-UAS-bla, beta-lactamase ratio, 16 h; series mostly up to 76.7 µM. Put shortly:
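Compound treatment: 16 h, 37 C, HEK293 GeneBLAzer cells. Detection: CCF4, 2 h RT. Values: Hill-fit EC50, efficacy as % of 2 uM rosiglitazone.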

Experiment [7] has the same target. Nature of the experiment: qHTS assay for small molecule antagonists of peroxisome proliferator-activated receptor gamma signaling (AID 588537; active = well fitted inhibition curve with a large enough effect in the signal ratio, with a control signal flat, not every such curve was filed as active; the % refers to the signal ratio;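 also: reporter cells co-stimulated with 50 nM rosiglitazone agonist during compound treatment; % of control where 0% means no effect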). Conditions: HEK293 PPARg-UAS-bla, beta-lactamase ratio, antagonist mode; series mostly up to 76.8 µM. The procedure, abridged: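 Compounds are tested as concentration series for inhibition of rosiglitazone-driven (50 nM) reporter expression in GeneBLAzer PPAR-gamma-UAS-bla HEK293 cells. After 16 h at 37 C, CCF4 substrate is added for 2 h at room temperature and blue/green fluorescence is measured.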

The target of experiment [8] is Vitamin D3 receptor (Homo sapiens) (UniProt P11473). Kind of experiment: qHTS assay for small molecule agonists of vitamin D receptor signaling (AID 588543).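 Also: 0% = DMSO basal and 100% = reference agonist control.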 As to conditions: HEK293T VDR-UAS-bla, beta-lactamase ratio, 16 h; series mostly up to 76.8 µM. Put shortly:
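Reporter cells (HEK293T, VDR-UAS-bla) were seeded in medium with 2% charcoal-stripped serum and incubated 5 h, then compounds in concentration series were added for 16 h at 37 °C. Stimulation was scaled between DMSO basal and 50 nM 1α,25-dihydroxyvitamin D3.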

Experiment [9] can be described thus: qHTS assay for small molecule agonists of retinoid X receptor alpha signaling (AID 588544). As to conditions: HEK293T RXRa-UAS-bla, beta-lactamase reporter, 18 h; 530 nm emission.
Experiment [10] in a line: qHTS assay for small molecule activators of the human pregnane X receptor (PXR) signaling pathway (AID 720659; call rule not given here; also: 0% is about no effect). Conditions: DPX-2 HepG2 CYP3A4-luciferase, 24 h; series mostly up to 92.3 µM.
Experiment [11] is described as follows: qHTS assay for small molecule agonists of the antioxidant response element (ARE) signaling pathway (AID 651741; active = well fitted activation curve with a large enough effect in the signal ratio; the % refers to the signal ratio; also: potency is read from the fitted curve at half-maximal effect; as to activation: % of control where 0% means no effect). As to conditions: HepG2 ARE-bla reporter, beta-lactamase FRET ratio, 16 h; series mostly up to 96 µM. The procedure, abridged: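 Reporter: beta-lactamase under ARE, stably in HepG2. Exposure: 16 h, 37 C, compounds delivered in DMSO by pin tool after 5 h cell preincubation. Readout: FRET substrate fluorescence after 2 h at RT.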

The results in this text go back to PubChem BioAssay (NCATS).

Structures are written as SMILES. Results filed as inconclusive are left out. Active and inactive are the calls of the source. Unless noted, calls follow the shape of the full dose curve.

Sequence of Glucocorticoid receptor (Homo sapiens) (P04150 whole entry, looked up): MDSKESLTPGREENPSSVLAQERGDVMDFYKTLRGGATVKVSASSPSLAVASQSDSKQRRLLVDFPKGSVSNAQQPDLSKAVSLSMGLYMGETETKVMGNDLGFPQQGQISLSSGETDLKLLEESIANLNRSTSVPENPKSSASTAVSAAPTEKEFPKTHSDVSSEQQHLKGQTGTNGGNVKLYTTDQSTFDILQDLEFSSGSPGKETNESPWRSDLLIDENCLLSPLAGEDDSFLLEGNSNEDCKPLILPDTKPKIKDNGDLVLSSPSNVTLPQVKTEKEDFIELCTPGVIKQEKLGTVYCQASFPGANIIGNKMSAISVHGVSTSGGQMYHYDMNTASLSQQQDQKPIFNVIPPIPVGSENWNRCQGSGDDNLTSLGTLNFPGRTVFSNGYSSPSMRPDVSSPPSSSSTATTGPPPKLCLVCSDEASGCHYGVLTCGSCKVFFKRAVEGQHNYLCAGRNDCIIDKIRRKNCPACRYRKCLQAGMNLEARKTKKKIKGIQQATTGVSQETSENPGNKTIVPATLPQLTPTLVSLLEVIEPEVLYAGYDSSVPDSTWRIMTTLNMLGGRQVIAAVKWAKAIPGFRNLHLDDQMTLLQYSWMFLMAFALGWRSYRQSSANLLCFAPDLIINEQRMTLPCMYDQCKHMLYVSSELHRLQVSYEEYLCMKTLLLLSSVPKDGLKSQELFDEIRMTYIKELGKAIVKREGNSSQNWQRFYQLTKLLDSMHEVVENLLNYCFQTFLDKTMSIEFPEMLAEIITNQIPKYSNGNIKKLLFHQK
Sequence of Androgen receptor (Homo sapiens) (P10275 whole entry, looked up): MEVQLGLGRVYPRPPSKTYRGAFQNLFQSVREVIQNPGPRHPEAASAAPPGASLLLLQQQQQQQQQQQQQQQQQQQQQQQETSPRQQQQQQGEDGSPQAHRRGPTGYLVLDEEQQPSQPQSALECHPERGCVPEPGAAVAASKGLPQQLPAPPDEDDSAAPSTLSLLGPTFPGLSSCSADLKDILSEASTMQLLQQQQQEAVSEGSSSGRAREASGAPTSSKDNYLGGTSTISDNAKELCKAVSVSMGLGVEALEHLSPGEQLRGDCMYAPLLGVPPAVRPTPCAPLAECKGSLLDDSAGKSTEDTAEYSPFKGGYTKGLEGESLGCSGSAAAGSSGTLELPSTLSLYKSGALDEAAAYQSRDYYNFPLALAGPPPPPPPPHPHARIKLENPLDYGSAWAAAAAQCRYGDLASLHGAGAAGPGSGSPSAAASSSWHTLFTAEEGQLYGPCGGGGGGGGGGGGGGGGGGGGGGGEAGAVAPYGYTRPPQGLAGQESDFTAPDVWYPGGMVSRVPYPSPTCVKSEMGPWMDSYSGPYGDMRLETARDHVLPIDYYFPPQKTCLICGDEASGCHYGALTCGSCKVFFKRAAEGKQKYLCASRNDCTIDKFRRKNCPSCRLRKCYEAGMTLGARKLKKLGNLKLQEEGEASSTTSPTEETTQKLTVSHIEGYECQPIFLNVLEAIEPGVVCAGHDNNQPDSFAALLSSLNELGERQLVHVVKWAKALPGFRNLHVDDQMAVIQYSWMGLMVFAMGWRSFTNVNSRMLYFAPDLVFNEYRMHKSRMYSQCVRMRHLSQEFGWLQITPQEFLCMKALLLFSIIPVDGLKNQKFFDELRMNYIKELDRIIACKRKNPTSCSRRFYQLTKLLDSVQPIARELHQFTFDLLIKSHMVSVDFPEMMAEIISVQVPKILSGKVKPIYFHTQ
Sequence of Vitamin D3 receptor (Homo sapiens) (P11473 whole entry, looked up): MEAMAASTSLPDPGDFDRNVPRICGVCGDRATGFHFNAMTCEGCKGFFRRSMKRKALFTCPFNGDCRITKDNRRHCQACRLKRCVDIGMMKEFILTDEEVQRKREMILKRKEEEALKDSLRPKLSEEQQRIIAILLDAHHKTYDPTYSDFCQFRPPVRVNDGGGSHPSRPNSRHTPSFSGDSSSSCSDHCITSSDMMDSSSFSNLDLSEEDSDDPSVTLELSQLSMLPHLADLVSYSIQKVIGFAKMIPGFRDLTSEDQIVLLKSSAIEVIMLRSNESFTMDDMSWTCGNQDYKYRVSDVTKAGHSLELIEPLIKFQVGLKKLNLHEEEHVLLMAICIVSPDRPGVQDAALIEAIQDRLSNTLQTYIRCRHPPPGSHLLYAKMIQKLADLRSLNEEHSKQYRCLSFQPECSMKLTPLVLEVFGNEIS
Sequence of Bile acid receptor (Homo sapiens) (Q96RI1 whole entry, looked up): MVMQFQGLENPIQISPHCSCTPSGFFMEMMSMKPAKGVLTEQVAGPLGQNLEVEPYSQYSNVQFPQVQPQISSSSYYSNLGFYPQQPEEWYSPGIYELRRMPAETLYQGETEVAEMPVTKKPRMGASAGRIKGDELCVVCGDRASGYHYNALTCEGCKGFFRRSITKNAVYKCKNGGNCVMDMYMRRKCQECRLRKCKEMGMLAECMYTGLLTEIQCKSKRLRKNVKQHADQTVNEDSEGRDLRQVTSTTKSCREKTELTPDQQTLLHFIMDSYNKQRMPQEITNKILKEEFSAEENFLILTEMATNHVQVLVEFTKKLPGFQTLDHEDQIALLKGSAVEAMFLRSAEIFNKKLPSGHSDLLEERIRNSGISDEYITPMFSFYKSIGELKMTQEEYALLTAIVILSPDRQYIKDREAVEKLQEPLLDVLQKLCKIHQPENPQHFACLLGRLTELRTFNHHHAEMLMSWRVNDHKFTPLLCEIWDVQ
Sequence of Peroxisome proliferator-activated receptor gamma (Homo sapiens) (P37231 whole entry, looked up): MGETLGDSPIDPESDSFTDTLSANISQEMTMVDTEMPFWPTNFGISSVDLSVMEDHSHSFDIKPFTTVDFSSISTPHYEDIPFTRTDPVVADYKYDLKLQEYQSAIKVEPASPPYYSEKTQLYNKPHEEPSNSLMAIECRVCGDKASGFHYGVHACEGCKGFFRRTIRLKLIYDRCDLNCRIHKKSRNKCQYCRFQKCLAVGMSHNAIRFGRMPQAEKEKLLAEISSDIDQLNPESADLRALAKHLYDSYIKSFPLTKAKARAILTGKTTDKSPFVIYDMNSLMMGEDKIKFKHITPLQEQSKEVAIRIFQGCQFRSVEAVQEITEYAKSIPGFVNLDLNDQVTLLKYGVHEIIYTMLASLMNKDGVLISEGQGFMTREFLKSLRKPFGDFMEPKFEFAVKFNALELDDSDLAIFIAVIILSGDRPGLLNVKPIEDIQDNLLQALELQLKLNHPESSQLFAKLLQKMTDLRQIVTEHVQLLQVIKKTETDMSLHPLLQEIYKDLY

For `COc1cc(OC)nc(NC(=O)NS(=O)(=O)c2cc(NC=O)ccc2C(=O)N(C)C)n1`, the activation was 1.85% (inactive) in [1], -1.24% (inactive) in experiment [4] and -12.6% (inactive) in experiment [5]. The Potency result in [2], in experiment [3], in experiment [6] and in [7] was “inactive” each time. In addition, the result in experiment [8] and in experiment [10] was inactive. For the same compound, in [9], the max response was -3.56%.
As for `Cc1nn(-c2cc(NS(C)(=O)=O)c(Cl)cc2Cl)c(=O)n1C(F)F`, the activation in experiment [1] was -3.3% (inactive). The Potency entry in experiment [2], in experiment [6], in experiment [7] and in experiment [11] was “inactive” throughout. The result in experiment [8] was inactive. Also, the max response in experiment [9] was 10.2%.
With `O=C1C=CC(=O)c2ccccc21`, the activation in [1] was 0.338% (inactive); in experiment [4], -2.25% (inactive); in experiment [5] it was 0.432% (inactive). The Potency entry in experiment [3], in experiment [6] and in experiment [7] was “inactive” in each case. Moreover, the result in [8] and in experiment [10] was inactive. The Potency in [11] is 54.5 µM (active).
Consider `N#CN=C1SCCN1Cc1ccc(Cl)nc1`, for which the activation in experiment [5] is 0.0374% (inactive). For the same compound, the Potency result in experiment [6] and in experiment [7] was “inactive” throughout. Besides, the max response in experiment [9] amounted to 6.15%.
For `COC(=O)c1c(C(F)F)nc(C(F)(F)F)c(C2=NCCS2)c1CC(C)C`, the activation in experiment [1] is -1.74% (inactive). In addition, the Potency result in experiment [2] and in experiment [6] was “inactive” throughout. For the same compound, in experiment [8], the outcome was inactive.
Regarding `ClCc1ccccc1Cl`, the activation in experiment [1] is 1.96% (inactive); in experiment [4] it was -0.339% (inactive). Besides, the Potency entry in experiment [2], in experiment [3], in experiment [6] and in experiment [7] was “inactive” throughout. The result in [8] and in experiment [10] was inactive.
Take `C[N+]1(C)CCCCC1`: in experiment [1], the activation is 4.04% (inactive). For the same compound, the Potency entry in experiment [2], in experiment [6] and in experiment [7] was “inactive” in each case. Further, the outcome in experiment [8] and in experiment [10] was inactive. Besides, the max response in experiment [9] was -8.78%.
As for `CC1(C)CON(Cc2ccccc2Cl)C1=O`, the Potency result in [6], in experiment [7] and in experiment [11] was “inactive” throughout. Besides, the max response in [9] was found to be 5.44%.
